# Assay outcomes from PubChem BioAssay.
# MARV entry inh – Marburg virus entry inhibition; Marburg virus pseudotyped entry inhibition, cell reporter; Potency, µM (doses to about 37.8 µM), usual class: inhibitors; hit rate 1.8% among 300,000; AID 540276; calls by dose curve; tested in HEK293 cells
# HCV inh – inhibitors of hepatitis C virus infection | Huh7.5.1 HCVcc-Cre infection, luciferase reporter, 44 h | Potency, µM (titrated, usually from 41.8 µM), actives largely listed as inhibitors | hit rate 3.4% among 340,000
#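 After 44 h co-culture of compound, cells and HCVcc-Cre (~0.5 moi), substrate is added for 15 min at room temperature and luciferase measured over 15 sec. Cells were seeded at 1,000/well and pre-cultured 4 h.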
# HCMV inh – human cytomegalovirus inhibition. AID 1259415. hit rate 4.5% among 410,000. HFF cells, HCMV-luciferase reporter, 72 h; stronger effect = lower value. activity change, negative = inhibition, % at 57.5 µM; in the data active = activity change below about -60%; inconclusive = no clear call, values can overlap the other calls; inactive = above about -39%
#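 Steps: HFFs plated, 16 h 37C; compounds added; HCMV-luciferase added to MOI 1 PFU/cell; 72 h 37C; OneGlo reagent, 5 min room temperature; luminescence read, normalized to controls.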
# Lassa entry inh – blocks Lassa virus binding to or entry into cells | Lassa virus pseudotype entry inhibition, cell reporter | Potency, µM (doses to about 37.9 µM), hits mostly inhibitors | hit rate 1.2% among 300,000 | AID 540256; calls by dose curve; tested in HEK293 cells; note: nearly all actives have a fitted effect of over 50% in size
# Pf growth 96h – P. falciparum growth inhibition at 96 hours; P. falciparum luciferase reporter growth, 96 h; Potency, µM (top dose mostly 28.7 µM), hits mostly inhibitors; hit rate 6.9% among 320,000; AID 504834
#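 Parasite growth measured via integrated firefly luciferase reporter in P. falciparum. Infected erythrocytes at 2% hematocrit, 0.05% parasitemia final were treated 96 hours at 37 C under 5% CO2, and luminescence was read.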
# Pf growth 48h – inhibits P. falciparum growth in the first generation, 48 h. P. falciparum luciferase growth in erythrocytes, 48 h. Potency, µM (series often up to 28.7 µM), hits mostly inhibitors. hit rate 5.9% among 310,000
#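 Erythrocytes infected with P. falciparum carrying an integrated firefly luciferase reporter (2% hematocrit, 0.1% parasitemia final) were exposed to compounds in RPMI 1640 with 0.5% Albumax at 37 C, 5% CO2. Growth inhibition was scored as reduced luminescence.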
# Numbers stand for hits; – = inactive; ? = inconclusive; · = no result given; + = active, no number; [ ] = another dose, or the depositor's remark. Hits are enriched below; roughly 14% of the tested compounds scored in any of these assays. Unless noted, calls come from the whole dose curve; as a rule, active = well fitted inhibition curve with a large enough effect; inconclusive = small, poorly fitted or top-dose-only effect, or another doubt; inactive = no such curve, though single readings can be large or run the other way.
SMILES,MARV entry inh,HCV inh,HCMV inh,Lassa entry inh,Pf growth 96h,Pf growth 48h
Cc1c(Cc2ccccc2)c(=O)oc2c(C)c(OCC(=O)Nc3ccc(C#N)cc3)ccc12,?,–,?,–,2.1µM,?
CCN(C(=O)CSc1nc2cc(C(F)(F)F)ccc2n1Cc1ccccc1)C1CCS(=O)(=O)C1 (configuration not stated),–,?,–,–,9.3µM,10µM
O=C(CSc1nc(-c2ccccc2)cs1)N1CCN(C(=O)c2ccco2)CC1,–,–,-103,–,·,–
Cc1ccc(CNCC(O)(c2ccccc2)c2ccc(Cl)cc2)cc1 (configuration not stated),10µM,?,–,–,1.65µM,0.828µM
CC[C@]12c3[nH]c4ccc(Cl)cc4c3CCN1C(=O)[C@@H](CC(=O)NCC13CC4CC(CC(C4)C1)C3)C[C@@H]2C(=O)N1CCN(C(=O)c2ccco2)CC1,·,?,-106,·,·,·
COc1ccc(NC(=S)N(CCc2c(C)[nH]c3ccc(C)cc23)Cc2cccs2)cc1,?,?,–,?,–,–
COC(=O)[C@@H]1[C@@H](CO)[C@@H]2Cn3c(ccc(Br)c3=O)[C@@H]2N1C(=O)CN(C)C,·,·,–,·,·,·
CC(C)Oc1ccccc1Oc1ccc2c(-c3ccccn3)noc2n1,·,·,–,·,·,·
CN1CCN(S(=O)(=O)c2cccc(C(=O)Nc3cc(Cl)ccc3N3CCOCC3)c2)CC1,–,–,–,–,?,?
CCc1nc2cccnc2n1-c1ccc(CC(=O)Nc2cccc(C)c2C)cc1,·,·,–,–,·,·
O=c1n(-c2ccccc2)c(=O)n2n1CC[C@@H]1C(=NOC[C@@H](O)COCc3ccco3)[C@H]3O[C@H]3[C@@H](O)[C@H]12,–,·,·,·,·,·
Cc1cc2ccccn2c1C(C[N+](=O)[O-])c1ccc(N(C)C)cc1 (configuration not stated),?,–,–,–,?,?
CC1Sc2ccc(S(=O)(=O)CCC(=O)NCc3ccccc3)cc2NC1=O (configuration not stated),·,–,–,·,?,–
Nc1[nH]n2c(=O)c3c(nc2c1N=Nc1ccc(Cl)cc1)CCCC3,–,–,-95,–,?,?
CCOC(=O)C1=C(CN2CCN(c3cc(C)ccc3C)CC2)NC(=O)NC1c1ccc(Cl)cc1 (configuration not stated),?,·,-80,?,·,·
O=C1c2ccccc2C(O)(c2ccccc2)N1c1ccncc1 (configuration not stated),·,–,–,·,?,12µM
CCOc1cc(/C=N/NC(=O)CN2CCOCC2)ccc1OCc1ccc(Cl)cc1,–,–,–,–,13µM,?
CCNC(=O)C1(C)CCCN(Cc2ccccc2-c2ccccc2)C1 (configuration not stated),·,·,–,·,·,·
S=c1[nH]nc(CN2CCCCC2)n1Cc1ccccc1,–,–,-81.9,?,–,3.7µM
CC(O)(CS(=O)(=O)Cc1ccc(Cl)cc1)C(=O)Nc1cccc(C(F)(F)F)c1 (configuration not stated),–,–,-102.6,–,–,–
COc1ccc(N/C(C)=C2/C(=O)C(=O)N(CCO)C2c2ccc(Br)cc2)cc1 (configuration not stated),–,–,-96,–,?,?
CCOc1ccccc1NC(=O)COC(=O)c1nc2nccc(C)n2n1,–,–,–,–,·,·
O=C(COc1ccccc1)Nc1ccc(OCc2cc(=O)n3ccsc3n2)cc1,–,·,–,–,·,·
O=S(=O)(c1cccs1)N1CCN(c2ccnc3cc(Cl)ccc23)CC1,?,?,-60,?,6.6µM,9.3µM
COc1cccc(CNC(=O)Cc2ccc(NC3=NC4CS(=O)(=O)CC4S3)cc2)c1 (configuration not stated),·,–,–,·,?,–
SMILES,MARV entry inh,HCV inh,HCMV inh,Lassa entry inh,Pf growth 96h,Pf growth 48h
CCNc1ccccc1,·,·,–,·,·,·
COc1ccc(Nc2nnc(SCC(=O)c3cc(C)n(CC4CCCO4)c3C)s2)cc1 (configuration not stated),?,?,–,–,·,5.9µM
Nc1ccc(C#Cc2ccccc2)cc1,–,?,–,–,–,–
O=C1CN(C(=O)c2c(F)cccc2F)C(c2ccccc2)c2cc(Br)ccc2N1 (configuration not stated),·,–,–,·,–,?
O=C(c1ccc(NC2=NC3CS(=O)(=O)CC3S2)cc1)N1CCN(c2ccc(F)cc2)CC1 (configuration not stated),·,–,–,·,–,–
Cc1cc(C)c2c(NC(=O)CCl)nn(C)c2n1,?,?,-110,?,1.9µM,3.7µM
Cc1ccc(C)c(CN2CCC(CNC(=O)Nc3ccc(Cl)cc3)CC2)c1,?,–,–,–,?,–[0.00184 µM]
COc1ccccc1N1CCN(C(=O)CN2C(=O)COc3ccc(S(=O)(=O)N4CCOCC4)cc32)CC1,–,·,–,–,·,·
Cc1ccc(C(=O)N2CCN(c3ncnc4c3cnn4-c3ccccc3)CC2)cc1,·,·,-77,·,·,·
CCOC(=O)C1=C(COc2ccccc2)NC(=O)NC1c1ccc(Br)cc1 (configuration not stated),·,–,–,·,3.29µM,?
Cc1cc(C(=O)N2CCCC2(C)C(=O)NCC(C)C)nn1C(C)(C)C (configuration not stated),·,·,–,·,·,·
CC(C)(CNC(=O)CCC1CCCC1)CNC(=O)CCC1CCCC1,·,–,–,·,10µM,?
Cc1cccnc1NC(=O)c1cccc(S(=O)(=O)NCc2ccccc2)c1,–,–,–,–,–,?
CCOC(=O)c1cnc2ccc(OC)cc2c1NCc1ccccc1,?,?,–,–,?,12µM
Cc1ccc(-n2c(C)cc(C3=NNC(=NC4CC4)SC3)c2C)cc1C,·,–,-99.5,·,?,–
CCc1nc2nc(C)cc(Nc3cccc(C(F)(F)F)c3)n2n1,–,?,–,–,–,2.1µM
COc1ccc(C2C=C(c3ccc(Cl)cc3)Nc3nc(-c4ccc(Cl)cc4)nn32)cc1 (configuration not stated),?,·,-100.8,?,·,·
CC(C)N1CC(O)=C(c2nc3ccccc3[nH]2)C1=N,?,–,–,?,–,–
CC(C)C[C@@H]1NC(=O)[C@H](Cc2ccc(O)cc2)NC(=O)c2cc([N+](=O)[O-])cc(I)c2NCCC[C@@H](C(N)=O)NC1=O,–,–[8.37 µM],·,–,10.4µM,?
COc1ccc(Cn2ccc3nc(C)c(C(=O)NCc4ccc(C)cc4)cc3c2=O)cc1,·,·,–,–,·,·
COc1cc(OC)cc(N2C(=O)CC(N3CCC(C(=O)N4CCCCC4)CC3)C2=O)c1 (configuration not stated),?,–,–,–,15µM,–
O=[N+]([O-])c1ccccc1S(=O)c1ccccc1[N+](=O)[O-],·,·,–,·,·,·
COC(=O)c1c(C)cccc1C1CN=NC12Cc1ccccc1C2=O (configuration not stated),–,–,–,–,·,·
COc1ccccc1Cc1c(-c2ccc(OC)c(OC)c2)nc2ccc(C)cn12,·,·,–,·,·,·
COCCNc1nnc(SCC(=O)c2c[nH]c3ccccc23)s1,–,–,–,–,?,8.3µM
O=C(c1cc2c(s1)-c1ccccc1S(=O)(=O)C2)N1CCCC1,·,–,–,·,–,–
Cc1ccc(CN2CCNC(=O)C2CC(=O)N(C)Cc2cnccn2)cc1 (configuration not stated),·,–,–,·,13µM,–
Cn1c(=O)cc(SCC(=O)Nc2ccc3c(c2)OCO3)c2ccccc21,–,?,–,?,2.9µM,–
Cc1cccc(N2C(=O)N3[C@H](c4ccc(F)cc4)[C@@H]4C(=O)N(C5CCCCC5)C(=O)[C@@H]4[C@]3(Cc3ccc(Cl)cc3)C2=O)c1,·,–,–,·,?,?
COC(=O)C1=C(C)N(Cc2ccccc2)C(=NCC(C)C)NC1c1ccc(Br)cc1 (configuration not stated),–,·,·,·,·,·
